Bioassay records (PubChem BioAssay)
Measles CPE: protection of cells from measles virus | hit rate 1.5% among 140,000 | Measles virus-infected cells, CPE protection, absorbance | protection (pct of control), % at 4 µM; in the data active = protection mostly above about 24%, no sharp cut-off; inactive = mostly below about 26%
F-actin modifier: alters cytoskeleton assembly in HUVEC cells. HUVEC TNFa F-actin phalloidin imaging, high content. inhibition, % at 2 µM. hit rate 0.18% among 91,000. AID 836;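 active = inhibition above the batch mean plus 3 SD and confirmed as a hit by visual image inspection, cut at about 30% in these data, passing the limit was not always enough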
A number is an active result; – = inactive; · = no result shown. Hits are enriched below; roughly 1.5% of the tested compounds scored in any of these assays.

SMILES	Measles CPE	F-actin modifier
Cc1cc(C)nc(/N=C(\N)Nc2ccc(F)c([N+](=O)[O-])c2)n1	–	–
O=C1NC(=Nc2ccccc2)SC1Cc1cccc(Cl)c1Cl (stereo unspecified)	–	·
CNC(=O)NC(=O)CSc1nnc(C(F)(F)F)n1C	–	–
CCOc1ccccc1N1CCN(C(=O)C2c3ccccc3Oc3ccccc32)CC1	–	–
NC(=O)c1c(NC(=O)Cc2cccs2)sc2c1CCC2	45	–
Cc1cccc(N2C(=O)CN(Cc3sccc3C)C2=S)c1	–	·
CC(=O)Nc1cccc(Oc2ncnc3scc(-c4ccc(C(C)C)cc4)c23)c1	60	·
CC(=O)NCC(=O)OCC(=O)c1ccc(C)c(C)c1	–	–
O=C(c1ccc(S(=O)(=O)N2CCCC2)cc1)N1CCCc2ccccc21	36	–
Oc1ccc(-c2nccc(-c3cccs3)n2)cc1	–	–
Cc1c(C(=O)N2CCCC2)oc2c1-c1[nH]ncc1CC2	31	·
CC(=O)c1ccc(Nc2nc(=O)c3cccnc3s2)cc1	–	–
O=c1c2ccccc2nc(-c2ccccc2)n1CCCN1CCOCC1	25	–
O=C1NCCN1Cc1ccc(F)cc1	36	–
CCCCN1C(=O)C(O)(CC(=O)c2ccco2)c2cc(Br)ccc21 (stereo unspecified)	–	·
Cc1ccc(NC(=O)c2cc([N+](=O)[O-])ccc2NCc2cccnc2)cc1	–	–
CCC(C)(C)n1nnnc1C(c1ccc(C)cc1)N(Cc1ccco1)Cc1cccs1 (stereo unspecified)	–	–
CCOc1ccc2ccccc2c1/C=N/NC(=O)CNC(=O)C(c1ccccc1)c1ccccc1	–	·
Cc1ccc2c(c1)C=CC(C)(C)S2(=O)=O	–	·
O=C(O)c1cc(S(=O)(=O)O)ccc1O	55	·
COc1cc(C2C3=C(CC(C)(C)CC3=O)OC(N)=C2[N+](=O)[O-])ccc1O (stereo unspecified)	–	·
CCn1c(=O)c(C(=O)CN2CCN(S(=O)(=O)c3cc(C)ccc3C)CC2)c(N)n(Cc2ccccc2)c1=O	–	·
COc1ccc(/C=C(/NC(=O)c2ccccc2)C(=O)N/N=C/c2ccncc2)c(OC)c1	–	·
CCCc1cc(-c2[nH]ncc2-c2ccc3c(c2)OCCCO3)c(O)cc1OC	–	–
Cc1c(Cl)cccc1NC(=O)c1ccc(OCC(=O)NCc2ccccc2)cc1	–	·
SMILES	Measles CPE	F-actin modifier
CCn1cc(C(=O)NCCCN2CCC(C)CC2)c(=O)c2cc(S(=O)(=O)N3CCCC3)ccc21	–	·
Cc1ccc2nc(SC(C(=O)c3ccccc3)c3ccccc3)nc(C)c2c1 (stereo unspecified)	–	·
Cc1ccccc1SCC(=O)OCC(=O)Nc1sccc1C(N)=O	46	·
COc1cc(S(=O)(=O)N2CCCCC2)ccc1NC(C)=O	52	–
Cc1cc(NC(=O)c2c(Cl)cnn2C)no1	–	–
CCOC(=O)C1C(c2cc(OC)c(OC)c(OC)c2)NC(=S)NC1(O)C(F)(F)F (stereo unspecified)	–	–
COc1ccc(OC)c(/C=C(\NC(=O)c2ccccc2)C(=O)N/N=C/c2ccc(C)s2)c1	35	–
COc1ccccc1C1(CC(=O)O)CCOC(C)(C)C1 (stereo unspecified)	33	–
O=C(COC(=O)c1cccnc1Nc1cccc(C(F)(F)F)c1)NCc1ccc2c(c1)OCO2	–	–
Cc1ccc(NC(=O)c2cccc(S(=O)(=O)N(C)c3ccccc3)c2)cc1S(=O)(=O)N1CCOCC1	–	·
CCCCCCCCC(=O)Nc1cc(C)ccc1OC	–	–
NS(=O)(=O)c1cccc(NC(=O)CCSc2ccc(Cl)cc2)c1	–	·
Cc1cc(N2C(=O)C3CC=CCC3C2=O)cc(C)c1Br (stereo unspecified)	–	–
NC(=O)c1cc2ccc(O)cc2oc1=NCc1ccccc1	–	·
COc1ccc(S(=O)(=O)N(CC(=O)N2CCN(c3ccccc3)CC2)c2ccccc2)cc1	42	–
Cc1cc(N2C(=O)C3C4CC(C(Br)C4Br)C3C2=O)no1 (stereo unspecified)	32	·
Cc1ccc(C(=O)Nc2cc(Cl)ccc2OC(=O)c2ccc(C)cc2)cc1	–	–
CC(C)=NNc1nc2sc3c(c2c(=O)[nH]1)CC(C)(C)OC3	–	·
CCc1cccc2c(C(=O)COC(=O)c3ccccc3)c[nH]c12	28	·
CCN(CC)C(=O)C(Sc1ccccc1)c1ccccc1 (stereo unspecified)	61	·
Cc1ccc(Sc2nc([N+](=O)[O-])nn2C)cc1	–	·
CCOc1cc(C(=O)OCC(=O)Nc2ncc(Cl)c(C)c2Cl)ccc1OCC(=O)N1CCOCC1	–	·
CCCNC(=O)Cn1nc([N+](=O)[O-])c([N+](=O)[O-])c1C	–	·
CC(C)CNC(=O)/C=C/c1cccs1	–	·
COc1ccc(N(CC(=O)N2CCN(c3ccccc3)CC2)S(=O)(=O)c2c(C)noc2C)cc1	41	–
SMILES	Measles CPE	F-actin modifier
O=C(CCS(=O)(=O)c1ccc(Br)cc1)N1CCN(c2ccc(Cl)cc2)CC1	–	–
Cc1cccc(-c2noc(CN(C(=O)c3ccc4c(c3)OCO4)C(C)C)n2)c1	46.0	–
Cc1cccc(C(=O)NC(=S)Nc2ccc(S(=O)(=O)N3CCN(C)CC3)cc2)c1	–	–
COc1ccc(Oc2c(C)oc3c(CN4CCOCC4)c(O)ccc3c2=O)cc1	34	–
Cc1ccc(NC(=O)c2ccccc2N(C)S(=O)(=O)c2ccccc2)c(C)c1	–	·
N#C/C(=C\Nc1ccccc1SC(F)(F)F)c1nc(-c2ccc(Cl)cc2)cs1	–	·
Cc1cccc(-c2noc(CN(C(=O)c3ccc(Br)o3)C(C)C)n2)c1	–	–
CC1CCCN(CC(=O)Nc2cccc([N+](=O)[O-])c2)C1 (stereo unspecified)	31.6	·
CCOC(=O)CC(=O)Nc1ccc(Br)cc1C(=O)O	–	–
COc1ccccc1C(=O)N/N=C/c1cnc2ccccc2n1	–	·
CCCCOc1ccc(S(=O)(=O)Nc2cc(OC)ccc2OC)cc1	–	–
Cc1c(NC(=O)c2c(N)n(-c3ccccc3)c3nc4ccccc4nc23)c(=O)n(-c2ccccc2)n1C	59	·
CCNC(=S)N/N=C/c1ccc(-c2ccccc2)o1	–	·
CC(C(=O)N1CCc2ccccc21)n1cccc1 (stereo unspecified)	–	–
CC(=O)Nc1ccc(NC(=O)c2cc(C)nn2-c2ccccc2)cc1	53	–
COc1ccc(N2CCN(C(=O)c3ccc(NS(=O)(=O)c4ccc(F)cc4)cc3)CC2)cc1	–	–
COc1ccc(/C(C)=N/NC(=O)c2ccc(CSc3cccc4cccnc34)cc2)cc1OC	70	–
CCCc1cc(=O)oc2cc(C)cc(O)c12	–	–
COC(=O)CNC(c1ccccc1Cl)c1cc(Br)ccc1NS(=O)(=O)c1ccc(C)cc1 (stereo unspecified)	–	·
Cc1nn(-c2ccccc2)c(Cl)c1C(=O)NCc1cccs1	–	·
NC(=O)c1cc2ccc(O)cc2oc1=Nc1ccccc1	30	·
CCOC(=O)Cc1cc(OC)c(OC)cc1Cc1cc(OC)c(OC)cc1CC(=O)OCC	–	–
Cc1ccc(-c2nc3n(n2)Cc2ccccc2-3)cc1	–	–
CN1C(=O)/C(=C/c2cn(CC(=O)N3CCCCC3)c3ccccc23)c2ccccc21	–	–
Cc1cc(C)cc(OCC(=O)Nc2cccc(C(=O)O)c2)c1	89	–
COc1ccc(CN2C(=O)/C(=C/c3ccncc3)SC2=S)cc1	–	·
COc1ccc(OC)c(C2C=C(C34CC5CC(CC(C5)C3)C4)NC(=S)N2)c1 (stereo unspecified)	34	·
O=C(NC1CCCC1)C(c1ccccn1)N(C(=O)c1csnn1)C1CC1 (stereo unspecified)	85.7	–
O=S(=O)(c1ccccc1)N1CCN=C1SCc1cccc(Cl)c1	–	·
CCOC(=O)c1csc(NC(=O)Nc2cccc(Cl)c2)n1	–	·
